Hedgehog inh = blocks Sonic Hedgehog signaling | Shh-LIGHT2 Gli-luciferase reporter, 30 h | AID 2313 | inhibition, % (test concentration not listed) | 2.1% of 22,000 active;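 active means mean inhibition across valid replicates above about 65%, limit read from the data; inconclusive means mean under the limit, yet half or more replicates past it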;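 further: pathway switched on by Shh-conditioned medium diluted 1 in 25 in low serum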
NOMO-1 viab = STK33 inhibitor candidate reducing NOMO-1 cell viability | 7.5% of 37,000 active | inhibition, % (test concentration not listed) | NOMO-1 AML viability, CellTiter-Glo luminescence, 72 h; in the data active means inhibition above about 80%; inconclusive means no clear call, values can overlap the other calls
PD-1 reversal = reversal of PD-1 mediated T-cell inhibition | activation, % (no concentration beside the values) | AID 2316 | primary human CD4 T cells, PD-L1 beads, CellTiter-Glo 96 h | 29,000 tested, under 10 active; call rule not given here
MITF inh = blocks MITF activity | TRPM1 promoter luciferase, luminescence, 24 h | inhibition, % (concentration not given with the values) | 0.28% of 37,000 active | AID 2240; in the data active means inhibition above about 85%; inconclusive means no clear call, values can overlap the other calls; inactive means below about 68%;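 further: human melanocyte line stably carrying TRPM1 promoter luciferase reporter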
Each line names hits and unclear results; the compound was inactive in the other large screens. Hits are enriched below; roughly 8.1% of the tested compounds scored in any of these assays.

O=C(COc1ccc([N+](=O)[O-])cc1)Nc1ccc2oc(-c3ccc(F)cc3Cl)nc2c1	none (no result: Hedgehog inh)
C=C1CC[C@@H]2[C@](C)(CO)[C@H](O)CC[C@@]2(C)[C@@H]1C/C=C1/C(=O)OC[C@H]1O	NOMO-1 viab 108
C[C@@H]1CCCCO[C@@H](CN(C)Cc2ccc(C(=O)Nc3ccccc3N)cc2)[C@@H](C)CN([C@H](C)CO)C(=O)c2cc(NC(=O)Nc3ccc(F)cc3)ccc2O1	NOMO-1 viab 111 (no result: Hedgehog inh)
COC(=O)c1c(NC(=O)C2CC(=O)NN2Cc2ccccc2)sc2c1CCC2 (centres undefined)	none (no result: Hedgehog inh)
CCOC(=O)C1=C(C)N(C(=O)Oc2ccccc2)C(SC)=NC1c1ccccc1 (centres undefined)	none
O=C(CSc1nnc(-c2cccnc2)n1-c1ccc(Br)cc1)c1ccc(F)cc1	none (no result: Hedgehog inh, PD-1 reversal)
O=C(CN1CCN(C2CCCC2)CC1)Nc1ccc([N+](=O)[O-])cc1C(=O)Nc1ccccc1F	none (no result: Hedgehog inh, PD-1 reversal)
Cc1ccc(Cl)cc1N(CC(=O)Nc1ccc(I)cc1)S(C)(=O)=O	none (no result: Hedgehog inh)
C[C@@H]1CCCCO[C@@H](CN(C)Cc2ccc(C(F)(F)F)cc2)[C@@H](C)CN([C@H](C)CO)C(=O)c2cc(NC(=O)C3CCCCC3)ccc2O1	NOMO-1 viab 108.2
O=C(/C=C/c1ccccc1)CC(O)CCc1ccccc1 (centres undefined)	none
COC(=O)CNC(=O)c1cn(-c2ccccc2)nc1-c1cccs1	NOMO-1 viab 105 (no result: Hedgehog inh)
COc1ccccc1N(Cc1cc2ccc(C)cc2[nH]c1=O)S(=O)(=O)c1ccccc1	NOMO-1 viab 108 (no result: Hedgehog inh)
COc1ccc(C(=O)NC(c2ccc(OC)c(OC)c2)c2cc(Cl)c3cccnc3c2O)cc1 (centres undefined)	NOMO-1 viab 122 (no result: Hedgehog inh)
CC(C)NC(=O)Nc1cccc2c1O[C@H](CN(C)S(=O)(=O)c1ccc(Cl)cc1)[C@H](C)CN([C@@H](C)CO)C2=O	none
C[C@@H]1CCCCO[C@@H](CN(C)Cc2ccc(C(F)(F)F)cc2)[C@@H](C)CN([C@H](C)CO)C(=O)c2cc(NC(=O)c3ccccc3)ccc2O1	NOMO-1 viab 93.0 (no result: Hedgehog inh)
COC(=O)c1ccc(Cl)c(NC(=O)CSc2nc(C)cc(C(F)(F)F)n2)c1	none (no result: Hedgehog inh, PD-1 reversal)
Cn1c(N2C(=O)c3cccc4cccc(c34)C2=O)nc2ccccc21	Hedgehog inh 86
O=c1c2ccccc2c(C=Nc2cccc(C(F)(F)F)c2)c(O)n1-c1ccccc1	NOMO-1 viab 106.5
O=C1N(C2CCCCC2)C(=NC2CCCCC2)SC12CC2	none
O=C(COc1cccc2ccccc12)Nc1ccccc1C(=O)O	none (no result: Hedgehog inh)
Cc1ccnc(SCC(=O)Nc2cccc3ccccc23)n1	none (no result: Hedgehog inh, PD-1 reversal)
O=C1/C(=C/c2c[nH]c3ccccc23)CSc2ccccc21	NOMO-1 viab 113 (no result: Hedgehog inh)
Cc1ccc(S(=O)(=O)Nc2cccc3c2O[C@H](CN(C)C(=O)Nc2ccc(C(F)(F)F)cc2)[C@H](C)CN([C@H](C)CO)C3=O)cc1	NOMO-1 viab 90
CC(C)(C)C1CCc2c(sc(NC(=O)COc3ccccc3Cl)c2C(N)=O)C1 (centres undefined)	NOMO-1 viab 104 (no result: Hedgehog inh)
O=C(Nc1ccccc1)Nc1ccc(Cl)cc1SCc1ccccc1	NOMO-1 viab inconclusive
C[C@H](CO)N1C[C@H](C)[C@H](CN(C)Cc2ccc(C(=O)Nc3ccccc3N)cc2)Oc2c(NC(=O)NC3CCCCC3)cccc2C1=O	NOMO-1 viab 120 (no result: Hedgehog inh)
Cc1c(Br)sc2sc(-c3ccnc(SCC(=O)NC(C)C)n3)c(C)c12	NOMO-1 viab 115
C[C@@H]1CCCCO[C@@H](CN(C)Cc2ccc(Cl)c(Cl)c2)[C@@H](C)CN([C@H](C)CO)C(=O)c2cc(NS(=O)(=O)c3ccc(F)cc3)ccc2O1	NOMO-1 viab 99
CSc1ccc(C2N[C@@H](C(=O)O)C(C)(C)S2)cc1 (some centres undefined)	none
C[C@@H]1CCCCO[C@@H](CN(C)Cc2ccc(C(=O)Nc3ccccc3N)cc2)[C@@H](C)CN([C@H](C)CO)C(=O)c2cc(NC(=O)c3ccccc3)ccc2O1	NOMO-1 viab 141 (no result: Hedgehog inh)
CCC(C)S(=O)(=O)c1oc(-c2ccc(C)cc2)nc1S(=O)(=O)c1ccccc1 (centres undefined)	NOMO-1 viab 116.2 (no result: Hedgehog inh)
COc1cc(C2C(C#N)=C(C)Nc3oc(C)nc32)ccc1OCCN1CCOCC1 (centres undefined)	none
C[C@@H]1O[C@@H](O[C@H]2[C@H](O)[C@@H](O[C@@H]3O[C@H](CO)[C@@H](O)[C@H](O)[C@H]3O)[C@H](O[C@H]3CC[C@@]4(C)C(=CC[C@@H]5C4CC[C@@]4(C)C5C[C@@H]5O[C@]6(CC[C@@](C)(CO)O6)[C@@H](C)[C@@H]54)C3)O[C@@H]2CO)[C@H](O)[C@H](O)[C@H]1O (some centres undefined)	none
COc1ccc(S(=O)(=O)N(C)C[C@@H]2OCCCC[C@@H](C)Oc3ccc(NS(=O)(=O)c4ccc(Cl)cc4)cc3C(=O)N([C@H](C)CO)C[C@@H]2C)cc1	NOMO-1 viab 93.9 (no result: PD-1 reversal)
C[C@@H]1CN([C@H](C)CO)C(=O)c2cccc(NC(=O)CCCCCC(=O)Nc3ccccc3N)c2O[C@@H]1CN(C)S(=O)(=O)c1ccc(Cl)cc1	NOMO-1 viab 94.6 (no result: Hedgehog inh)
Cc1cccc(C(=O)N(CC#N)CC#N)c1	none
CC(C)NC(=O)Nc1cccc2c1O[C@@H](CN(C)S(=O)(=O)c1ccc(Cl)cc1)[C@@H](C)CN([C@@H](C)CO)C2=O	Hedgehog inh 96
COc1ccc(OC)c(S(=O)(=O)N2CCC(C(=O)Nc3ccc(Cl)cc3)CC2)c1	none (no result: Hedgehog inh)
COc1cc(OC)cc(C2C(C#N)=C(N)Oc3n[nH]c(-c4cccnc4)c32)c1 (centres undefined)	none (no result: Hedgehog inh, PD-1 reversal)
O=c1c(O[C@@H]2O[C@H](CO[C@@H]3O[C@H](CO)[C@@H](O)[C@H](O)[C@H]3O)[C@@H](O)[C@H](O)[C@H]2O)c(-c2ccc(O)cc2)oc2cc(O)cc(O)c12	none (no result: NOMO-1 viab, PD-1 reversal, MITF inh)
C[C@H](CO)N1C[C@H](C)[C@H](CN(C)Cc2ccc3c(c2)OCO3)Oc2ccc(NC(=O)CCCCCC(=O)Nc3ccccc3N)cc2C1=O	none (no result: Hedgehog inh)
C[C@@H]1CN([C@H](C)CO)C(=O)Cc2cc(NC(=O)NC3CCCCC3)ccc2O[C@@H]1CN(C)Cc1ccc(C(F)(F)F)cc1	NOMO-1 viab 109
C[C@H](CO)N1C[C@H](C)[C@@H](CN(C)Cc2ccc(Cl)c(Cl)c2)Oc2ccc(NC(=O)Nc3ccc4c(c3)OCO4)cc2C1=O	NOMO-1 viab 101
C[C@H]1CN([C@@H](C)CO)C(=O)c2cc(NC(=O)Nc3ccc(F)cc3)ccc2O[C@H]1CN(C)Cc1ccc(C(=O)Nc2ccccc2N)cc1	NOMO-1 viab inconclusive (no result: Hedgehog inh)
Cc1ccc(CNC(=S)NN(C)C)cc1	none
C[C@@H]1CN([C@H](C)CO)C(=O)Cc2cc(NS(C)(=O)=O)ccc2O[C@@H]1CN(C)Cc1ccc(C(=O)Nc2ccccc2N)cc1	none (no result: Hedgehog inh)
Cc1ccc(-n2c(C)nnc2SCC(=O)Nc2ccc(Br)cc2F)cc1	none (no result: Hedgehog inh)
CC1CCN(CC(=O)Nc2sc3c(c2C(=O)Nc2ccccc2)CCCC3)CC1	none (no result: Hedgehog inh)

Source: PubChem BioAssay
